ChEMBL document CHEMBL3988442, “University of Dundee, Small-Polar-MMV Screening Library” (2021)
Out of some 69,000 compounds screened, about 950 (1.4%) showed an effect of 50% or more. The full list was thinned out, with strong results kept by preference.

System: Mycobacterium tuberculosis
Experiment: Cornell M. t heat shock assay; also: in the data most compounds retested in dose-response had high values
Type: functional, organism-based
Parameters: dose or concentration left out as unconfirmed

Compound	Percent Effect
O=C1CCNc2ncc(-c3ccccc3Cl)cc2CN1C1CC1	39.75%
CNc1cncc(C2CCCN2Cc2ccnc(C)n2)n1 (stereo not given)	-20.32%
O=C(NC[C@]12COC[C@H]1CN(Cc1ccco1)C2)c1ccccc1.O=C(O)C(F)(F)F	-18.08%
CC(NCCn1cccn1)c1ccccc1F (stereo not given)	-16.32%
O=C(O)C(F)(F)F.O=C(c1cccc(F)c1)N1CCC2(CC1)CC(N1CCOCC1)C2	-0.407%
O=C(NCC1CC1)C1CN(Cc2ccncc2)Cc2ccnn2C1.O=C(O)C(F)(F)F.O=C(O)C(F)(F)F.O=C(O)C(F)(F)F (stereo not given)	-17.14%
CN(CC(=O)NC(Cc1ccsc1)c1cccnc1)Cc1ccccn1.Cl (stereo not given)	-24.9%
Cc1nc(CN2CCCC2Cn2cncn2)nc2ccccc12 (stereo not given)	19.17%
Cc1ccc(CN2CCc3onc(C(=O)Nc4cccnc4)c3C2)o1.O=C(O)C(F)(F)F.O=C(O)C(F)(F)F	26.18%
CCc1ccc2c(C3CN(CC4CCC4)C3)ncn2c1.O=C(O)C(F)(F)F	59.23%
COCCN1CCC2(CC1)CC(NCc1ccc(C)s1)c1ccccc12.O=C(O)C(F)(F)F.O=C(O)C(F)(F)F (stereo not given)	1.76%
Cc1cncc(C(=O)N2C[C@H]3CCC[C@@]3(COc3ccccn3)C2)c1.O=C(O)C(F)(F)F.O=C(O)C(F)(F)F	-23.58%
CN(C)S(=O)(=O)N1CC[C@]2(C[C@@H](Oc3ncccc3F)CO2)C1.O=C(O)C(F)(F)F	7.547%
CN1C[C@H]2C[C@H](C(=O)Nc3cccnc3)[C@@H](C1)O2	-0.0821%
Cc1nc(N2CCCC2)nc2c1CCN(Cc1ccsc1)CC2.O=C(O)C(F)(F)F	100.4%
CC1CN(Cc2nccn2C)CCN1c1ccc2nncn2n1 (stereo not given)	-15.38%
CCC(C)NC(=O)Cn1c(Nc2cc(C)cc(C)c2)nc(C)cc1=O (stereo not given)	104.5%
COc1ccc(C)cc1CN1CCN(Cc2nccn2C)CC1	1.633%
CCN1CCc2cc(-c3cncn3CC(=O)NC(C)(C)C)ccc21.Cl	19.95%
COCc1ncn(Cc2nc(-c3ccc(OC)cc3F)oc2C)n1	-9.071%
CN(C)c1ccc(CNCc2cnc(N3CCOCC3)nc2)cn1.Cl	-4.55%
CCN(Cc1cccnc1)CC1CCCO1 (stereo not given)	-42.47%
Cc1nnc(N2CCCC3(CN(Cc4cccnc4)CCO3)C2)o1.O=C(O)C(F)(F)F.O=C(O)C(F)(F)F.O=C(O)C(F)(F)F (stereo not given)	-2.58%
CCOCc1cnc2n1CCN(C(=O)Cc1cccs1)C2C (stereo not given)	-15.31%

Compound	Percent Effect
COc1cc(CNCc2ccnc(N3CCCC3)c2)cc(OC)c1.Cl	5.029%
O=C(O)Cn1ccc(=O)c2cc(Cl)ccc21	63.91%
CCCN(CC(=O)N1CCNCC1)C(=O)c1cccc(Cl)c1.O=C(O)C(F)(F)F	0.5334%
CCn1ccc(NC(=O)CN2C(=O)CC(C)(C)c3ccccc32)n1	2.312%
OCC1CCCN1c1cc(N2CCC(OC3CCCC3)CC2)ncn1 (stereo not given)	105.5%
Cl.N[C@@H](Cc1ccccc1)c1nnc(S(=O)(=O)Cc2ccc(Cl)cc2)o1	-31.2%
Cn1cc(CN2C[C@H]3CCC[C@@]3(COc3ccccn3)C2)cn1.O=C(O)C(F)(F)F.O=C(O)C(F)(F)F	-2.585%
COCCN1CCCC1c1ccnc(-c2ccccc2)n1 (stereo not given)	20.75%
O=C(O)C(F)(F)F.O=C(O)C(F)(F)F.O=C(c1cccc(F)c1)N1CCN2C[C@H](OCc3cccnc3)C[C@H]2C1	-1.159%
Cc1nn(C)cc1-c1cncn1CCN(C)C1CCCC1.Cl	1.181%
CCN1Cc2cc(F)ccc2N(C(=O)C2CCC2)CCC1=O	57.03%
CCCc1cncnc1N1CCC(NCc2ccncc2)CC1	4.573%
Clc1ccc(OCCNCCn2cccn2)cc1	-6.93%
O=C1CCNC(=O)N1CC(=O)N1CCC1c1ccc(F)cc1 (stereo not given)	51.34%
Cl.Cl.O=C(N[C@@H]1CN[C@H]2CCCO[C@H]21)c1cccnc1	-32.33%
Cc1ccc(C(=O)N2CC(=O)N(Cc3cccs3)CC(O)C2)cc1 (stereo not given)	58.25%
CCCn1ncc(-c2ccnc(NC3CCCc4ccccc43)n2)c1C (stereo not given)	27.79%
O=C(O)C(F)(F)F.O=C(c1ccco1)N1CC2(CCNCC2)c2cc(Cl)ccc21	-24.85%
COCCNc1ncc(-c2cccc(F)c2)c(-c2nccn2C)n1	-4.341%
Cl.Cn1nc(C2CCCN(Cc3cccs3)C2)c2nccnc21 (stereo not given)	1.565%
CC(=O)Nc1nccn1Cc1ccccc1Cl	63.7%
O=C(O)C(F)(F)F.O=C(O)C(F)(F)F.O=C1N(c2cncnc2)CCC12CCCN(Cc1cccnc1)C2 (stereo not given)	-18.13%
CC(=O)Nc1cccc(CN2CCCC2C(=O)Nc2nccs2)c1 (stereo not given)	-15.37%
CC1c2ncc(CNC(=O)C3CC3)n2CCN1Cc1cccnc1.O=C(O)C(F)(F)F.O=C(O)C(F)(F)F (stereo not given)	-10.62%

Compound	Percent Effect
Cc1ccsc1CN1C[C@@H]2COC[C@]2(COCC(=O)N(C)C)C1.O=C(O)C(F)(F)F	-23.94%
Cc1ccc(CNC(c2ccc(F)cc2)c2nccn2C)o1 (stereo not given)	74.11%
CCS(=O)(=O)N1CC(=O)N(CCOc2ccccc2)CC(O)C1 (stereo not given)	-13.04%
Cc1cccnc1N1CC2(CCN(Cc3cnn(C)c3)C2)C1.O=C(O)C(F)(F)F.O=C(O)C(F)(F)F	-17.77%
O=C(c1nn(-c2ccccc2F)cc1O)N1CCCCC1	22.71%
O=C(CCc1ccccc1)C1CCCN(Cc2cncn2C2CC2)C1 (stereo not given)	5.776%
Cc1ccc(C(=O)N2CCC3(CCCN(c4ncc(F)cn4)C3)C2)cn1.O=C(O)C(F)(F)F (stereo not given)	10.32%
O=C(CCNc1ncccn1)NCc1csc(Br)c1	2.477%
CN(CCCc1ccccc1)Cc1nc2c(cnn2C)c(=O)[nH]1	59.96%
COCCN1CCC2(CC1)CN(C(=O)c1ccccc1)CCO2.O=C(O)C(F)(F)F	-8.433%
CCCN(C(=O)c1cccnc1)c1nc2c(s1)CCc1c-2cnn1C	19.23%
CC1c2ncc(CNC(=O)C3CC3)n2CCN1CC1CCC1.O=C(O)C(F)(F)F (stereo not given)	-0.1216%
CN(Cc1ccco1)[C@@H]1CN(Cc2ccco2)[C@@H]2CCCO[C@H]12.O=C(O)C(F)(F)F.O=C(O)C(F)(F)F	13.61%
O=C(CCc1ccccc1Cl)NS(=O)(=O)c1ccc2c(c1)OCCO2	62.1%
CN(Cc1ccccc1OC(F)(F)F)C(=O)C1CCCN(C(N)=O)C1 (stereo not given)	92.25%
O=C(N1CCCO1)[C@@]12CCO[C@@H]1CCN(Cc1ccc(F)cc1)C2.O=C(O)C(F)(F)F	-15.72%
CN1CCC(c2nc3ccc(-c4cccc(F)c4)cn3n2)CC1.O=C(O)C(F)(F)F	3.867%
COc1nc2cc(C)ccc2cc1CN(C)Cc1cc(C)[nH]n1.O=C(O)CC(O)(CC(=O)O)C(=O)O	-1.641%
O=C(O)C(F)(F)F.O=C(O)C(F)(F)F.O=c1ccc2c(n1Cc1cccnc1)CCN(Cc1ccoc1)CC2	-14.95%
CCN(CC)CC1CN(Cc2cccc(C#N)c2)Cc2nccn2C1.O=C(O)C(F)(F)F.O=C(O)C(F)(F)F (stereo not given)	-22.76%
CCn1ncc(CN2CCc3c(nc(-c4cccnc4)[nH]c3=O)C2)c1C	-178.1%
COc1ccc(C)nc1NC(=O)CCc1c(C)nn(C)c1C	-18.22%
COc1cccc(S(=O)(=O)NC(=O)CCC2CCCO2)c1 (stereo not given)	15.02%
COc1ccc(C2CCCCCN2S(C)(=O)=O)cc1 (stereo not given)	-12.37%

Compound	Percent Effect
O=C(O)C(F)(F)F.c1cc(CN2C[C@H](OCC3CCOCC3)[C@H]3COC[C@H]32)cs1	11.94%
CCc1ncnc2c1CCN(CC(=O)N(C)C)CC2.O=C(O)C(F)(F)F	-2.001%
Cl.O=C(c1cccnc1N1CCN(CCO)CC1)N1CCCC1	2.64%
CS(=O)(=O)Cc1ccc(Cl)cc1NCc1ccccc1F	52.35%
Cc1nc(NC2CCCC2)c2c(n1)c(C)nn2C	15.85%
CCc1cc(NCCc2cccnc2)n2nc(C)c(C)c2n1	66.22%
c1ccc(OCc2ccncc2)c(CNC2CCc3ncnn3C2)c1 (stereo not given)	14.47%
COCC1Cn2nnc(-c3cnn(C)c3)c2CN1Cc1ccsc1.O=C(O)C(F)(F)F (stereo not given)	14.81%
COc1ncccc1CNC1CCc2c(ccc(=O)n2C)C1.O=C(O)C(F)(F)F.O=C(O)C(F)(F)F (stereo not given)	17.68%
CCC(=O)N1CCc2[nH]cnc2C12CCN(C(=O)c1snnc1C)CC2	-5.563%
COc1ccc(NC(=O)N(CCO)Cc2ccsc2)c(OC)c1	-10.14%
O=C(O)C(F)(F)F.O=C(O)C(F)(F)F.c1cncc(OC[C@]23COC[C@H]2CN(Cc2ccsc2)C3)c1	-29.89%
O=C1c2c(O)cc(O)cc2O[C@@H](c2ccc(O)cc2)[C@@H]1O	53.66%
Cc1cc(N2CCOCC2)ccc1NC(C)c1nc(C(C)C)no1 (stereo not given)	45.07%
Cc1cc(NC(=O)NCCc2ccsc2)n(C)n1	63.69%
Cc1ccc(CN2CC[C@@H]3OCCN(S(C)(=O)=O)[C@H]3CC2)s1.O=C(O)C(F)(F)F	16.37%
c1cnn(CCN2CCOC(Cn3cccn3)C2)c1 (stereo not given)	-7.25%
COC(=O)N1CCC2(CC1)N=C(CCC(C)C)NC2=O	95.71%
Cc1cc(NC(=O)c2ccc(C)c(F)c2)[nH]n1	1.383%
C[C@H]1CN(Cc2cccc(F)c2)C[C@@]12CCN(CC(=O)N(C)C)C2=O.O=C(O)C(F)(F)F	-2.321%
O=C1CCCC2=C1C(c1ccc(Cl)cc1Cl)Nc1nonc1N2 (stereo not given)	15.96%
Cc1nc(C)n(CC2CCCN2Cc2nc3ccccc3n2C)n1 (stereo not given)	-5.876%
CNS(=O)(=O)c1cccc(S(=O)(=O)Nc2ncc(C)s2)c1	68.64%
